# Assay results from PubChem BioAssay (NCATS).
# Inconclusive results are not listed. Entries that show only a call come without a potency. The source made the active and inactive calls. Calls come from the whole dose curve; as a rule, active = well fitted curve in the direction sought with a large enough effect; inconclusive = small, poorly fitted or top-dose-only effect, or another doubt; inactive = no such curve, though single readings can be large; an effect the other way counts as inactive or inconclusive.
# Assays:
# [1] = NS1 protein of Zika virus - qHTS assay to identify small molecule inhibitors in human HEK 293 cells (AID 1347053); note: nearly all actives have a fitted effect of over 55% in size
# Procedure, shortened: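 Following 20 h seeding, HEK 293 cells took compound, then 1 h later ZIKV MR766 (MOI = 0.5). Incubation ran 24 h at 37 C before TR-FRET detection of NS1; a drop in signal indicates inhibition.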
# [2] = qHTS of pediatric cancer cell lines to identify multiple opportunities for drug repurposing: Primary screen for DAOY cells (AID 1347090); note: nearly all actives have a fitted effect of over 55% in size
# Procedure, shortened: (§1)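 Eight- or eleven-point concentration series, 48 h treatment at 37 degrees C in growth media; readout CellTiter-Glo luminescence. Potency and efficacy were taken from the concentration-response curves.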
# [3] = qHTS of pediatric cancer cell lines to identify multiple opportunities for drug repurposing: Primary screen for SJ-GBM2 cells (AID 1347091)
# Procedure, shortened: as §1
# [4] = qHTS of pediatric cancer cell lines to identify multiple opportunities for drug repurposing: Primary screen for SK-N-MC cells (AID 1347093)
# Procedure, shortened: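 Metabolically active cells were quantified by ATP-dependent luminescence (CellTiter-Glo, 15 min at room temperature) following 48 h treatment. Cells had been plated at 500-1,000 per well and settled for 5 h beforehand.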
# [5] = qHTS of pediatric cancer cell lines to identify multiple opportunities for drug repurposing: Primary screen for U-2 OS cells (AID 1347096); note: nearly all actives have a fitted effect of over 50% in size
# Procedure, shortened: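 Cells (500-1,000/well) in growth media were settled 5 h at 37 degrees C, then given compounds for 48 h. Viability was read as CellTiter-Glo luminescence. Primary runs used MIPE at 11 points (0.78 nM-46 µM) and NPC at 8 points (0.59 nM-46 µM); follow-ups used 11 points.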
# [6] = qHTS of pediatric cancer cell lines to identify multiple opportunities for drug repurposing: Primary screen for Saos-2 cells (AID 1347097); note: nearly all actives have a fitted effect of over 40% in size
# Procedure, shortened: (§2)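 Quantitative HTS format: each compound titrated (MIPE 11 points from 0.78 nM, NPC 8 points from 0.59 nM) onto cells plated 5 hours earlier. After 48 h at 37 degrees C, CellTiter-Glo luminescence was recorded.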
# [7] = qHTS of pediatric cancer cell lines to identify multiple opportunities for drug repurposing: Primary screen for TC32 cells (AID 1347089); note: nearly all actives have a fitted effect of over 60% in size
# Procedure, shortened: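 Luminescent CellTiter-Glo read-out of metabolically active TC32 cells after 48 h compound exposure. Primary: MIPE 11-point, 0.78 nM–46 µM; NPC 8-point, 0.59 nM–46 µM. Confirmatory: 11-point dilutions.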
# [8] = qHTS of pediatric cancer cell lines to identify multiple opportunities for drug repurposing: Primary screen for SK-N-SH cells (AID 1347098); note: nearly all actives have a fitted effect of over 65% in size
# Procedure, shortened: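 Cells (500-1,000/well) rested 5 h, then received compounds for 48 h; metabolically active cells were measured by CellTiter-Glo luminescence. Final concentrations spanned up to 46 µM (MIPE, 11-point) or 0.59 nM-46 µM (NPC, 8-point) in primary screens, 11-point in follow-ups.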
# [9] = qHTS of pediatric cancer cell lines to identify multiple opportunities for drug repurposing: Primary screen for A673 cells (AID 1347092); note: nearly all actives have a fitted effect of over 45% in size
# Procedure, shortened: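 A673 cells (500-1,000 cells/well in growth media) were pre-incubated 5 h at 37 degrees C, then exposed to compounds for 48 h. Viability was read as CellTiter-Glo luminescence; concentration-response curves came directly from the primary screen.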
# [10] = qHTS of pediatric cancer cell lines to identify multiple opportunities for drug repurposing: Primary screen for BT-37 cells (AID 1347094)
# Procedure, shortened: as §2
# [11] = qHTS of pediatric cancer cell lines to identify multiple opportunities for drug repurposing: Primary screen for NB-EBc1 cells (AID 1347095)
# Procedure, shortened: as §2
# Potency is the fitted concentration of half-maximal effect.
smiles,measurement,setting,value
Cc1[nH]c(C=C2C(=O)Nc3ccc(S(=O)(=O)N(C)c4cccc(Cl)c4)cc32)c(C)c1C(=O)N1CCN(C)CC1,Potency,[1],inactive
same,Potency,[2],23.5 µM (active)
same,Potency,[3],2.09 µM (active)
same,Potency,[4],11.8 µM (active)
same,Potency,[5],18.7 µM (active)
same,Potency,[6],18.7 µM (active)
C[C@@H]1CC=CC=CC=CC=C[C@@H](O[C@@H]2O[C@H](C)[C@@H](O)[C@H](N)[C@H]2O)C[C@@H]2O[C@](O)(C[C@@H](O)C[C@@H]3O[C@@H]3C=CC(=O)O1)C[C@H](O)[C@@H]2C(=O)O,Potency,[1],inactive
same,Potency,[7],inactive
same,Potency,[2],7.43 µM (active)
same,Potency,[3],inactive
same,Potency,[4],8.33 µM (active)
same,Potency,[5],inactive
same,Potency,[6],inactive
same,Potency,[8],inactive
CC(=O)OCC(=O)[C@@]12OC(C)(C)O[C@H]1C[C@H]1[C@@H]3C[C@H](F)C4=CC(=O)C=C[C@]4(C)[C@@]3(F)[C@@H](O)C[C@@]12C,Potency,[1],inactive
same,Potency,[7],inactive
same,Potency,[3],inactive
same,Potency,[9],inactive
same,Potency,[10],inactive
same,Potency,[5],inactive
same,Potency,[8],inactive
COc1ccc2cc1Oc1ccc(cc1)C[C@H]1c3cc(c(OC)cc3CCN1C)Oc1c(OC)c(OC)cc3c1[C@H](C2)N(C)CC3,Potency,[1],inactive
same,Potency,[2],18.7 µM (active)
same,Potency,[4],23.5 µM (active)
same,Potency,[5],inactive
same,Potency,[6],29.6 µM (active)
CN1CCN(c2ncc(-c3cc(Cl)cc(Cl)c3Cl)c(N)n2)CC1,Potency,[1],inactive
same,Potency,[7],inactive
same,Potency,[2],inactive
same,Potency,[9],2.35 µM (active)
same,Potency,[4],10.5 µM (active)
same,Potency,[10],3.06 µM (active)
same,Potency,[5],inactive
same,Potency,[8],21.5 µM (active)
CC=C(C(=CC)c1ccc(O)cc1)c1ccc(O)cc1,Potency,[1],inactive
same,Potency,[7],inactive
same,Potency,[3],20.9 µM (active)
same,Potency,[9],23.5 µM (active)
same,Potency,[4],11.8 µM (active)
same,Potency,[5],inactive
same,Potency,[6],18.7 µM (active)
CC(C)(C)c1nc(-c2cccc(NS(=O)(=O)c3c(F)cccc3F)c2F)c(-c2ccnc(N)n2)s1,Potency,[1],inactive
same,Potency,[7],inactive
same,Potency,[2],18.7 µM (active)
same,Potency,[3],inactive
same,Potency,[4],0.59 µM (active)
same,Potency,[10],inactive
same,Potency,[6],inactive
same,Potency,[8],inactive
CCC[C@H](N[C@@H](C)C(=O)N1[C@@H]2CCCC[C@H]2C[C@H]1C(=O)O)C(=O)OCC,Potency,[1],inactive
same,Potency,[7],inactive
same,Potency,[2],inactive
same,Potency,[4],3.32 µM (active)
same,Potency,[5],inactive
Nc1ncnc2c1c(-c1cccc(OCc3ccccc3)c1)cn2C1CC(CN2CCC2)C1 (stereo not drawn),Potency,[1],inactive
same,Potency,[7],9.3 µM (active)
same,Potency,[2],inactive
same,Potency,[10],inactive
same,Potency,[11],10.5 µM (active)
same,Potency,[5],inactive
same,Potency,[6],3.32 µM (active)
O=C(CCCN1CCN(c2ccc(F)cc2)CC1)NC1c2ccccc2CSc2ccccc21 (stereo not drawn),Potency,[1],inactive
same,Potency,[2],14.8 µM (active)
same,Potency,[9],11.8 µM (active)
O=C1NC(=O)C(=Cc2ccc(-c3ccc(F)cc3O)o2)S1,Potency,[1],inactive
same,Potency,[7],inactive
same,Potency,[4],23.5 µM (active)
same,Potency,[11],5.26 µM (active)
CCCCC(C=O)NC(=O)C(CC(C)C)NC(=O)OCc1ccccc1 (stereo not drawn),Potency,[1],inactive
same,Potency,[3],inactive
same,Potency,[11],inactive
same,Potency,[5],inactive
same,Potency,[6],inactive
N#CC1(c2cccc(C(=O)Nc3cc(Oc4ccc5nc(NC(=O)C6CC6)sc5n4)ccc3F)c2Cl)CC1,Potency,[1],2.35 µM (active)
same,Potency,[7],inactive
same,Potency,[3],inactive
O=C1CN2Cc3c(ccc(Cl)c3Cl)N=C2N1,Potency,[1],inactive
same,Potency,[7],inactive
same,Potency,[5],inactive
same,Potency,[6],inactive
CC(O)=C(C#N)C(=O)Nc1ccc(C(F)(F)F)cc1,Potency,[1],13.2 µM (active)
same,Potency,[9],18.7 µM (active)
same,Potency,[5],inactive
Cc1cnc(CNC(=O)c2c(=O)c3ccc(N4CCCN(C)CC4)nc3n3c2sc2ccccc23)cn1,Potency,[1],inactive
same,Potency,[9],inactive
same,Potency,[11],6.45 µM (active)
same,Potency,[5],inactive
same,Potency,[6],inactive
OC(c1cc(C(F)(F)F)nc2c(C(F)(F)F)cccc12)C1CCCCN1 (stereo not drawn),Potency,[1],10.5 µM (active)
same,Potency,[7],inactive
same,Potency,[2],inactive
same,Potency,[9],18.7 µM (active)
same,Potency,[11],inactive
same,Potency,[8],34.1 µM (active)
Fc1ccc(C(c2ccc(F)cc2)N2CCN(CC=Cc3ccccc3)CC2)cc1,Potency,[1],inactive
same,Potency,[7],inactive
same,Potency,[2],inactive
same,Potency,[5],inactive
O=C(Nc1cccc2c(=O)cc(-c3nn[nH]n3)oc12)c1ccc(OCCCCc2ccccc2)cc1,Potency,[7],inactive
same,Potency,[5],inactive
COC1CCC(C(=O)c2ccc3nc4c(cc3c2)CCCO4)CC1 (stereo not drawn),Potency,[7],inactive
same,Potency,[2],inactive
same,Potency,[3],18.7 µM (active)
same,Potency,[9],23.5 µM (active)
same,Potency,[5],inactive
Cn1cnc(-c2cc3nccc(Oc4ccc(NC(=S)NC(=O)Cc5ccccc5)cc4F)c3s2)c1,Potency,[7],inactive
same,Potency,[3],0.0469 µM (active)
same,Potency,[9],29.6 µM (active)
same,Potency,[6],16.6 µM (active)
same,Potency,[8],21.5 µM (active)
CCCCc1ccc(NS(=O)(=O)c2ccc(C)c(C(=O)N3CCN(c4cccc(C)c4C)CC3)c2)cc1,Potency,[7],inactive
same,Potency,[3],20.9 µM (active)
same,Potency,[5],inactive
